We go through 15 compounds from PubChem BioAssay (NCI).

The panel holds about 83,000 compounds, 20% with a hit somewhere; the sample as a whole holds those more often.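 In brief: 96-well plates, 48 h treatment, single concentration, percent growth endpoint.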 The source made the active and inactive calls. How the source made its calls: active means growth percent below 10; inactive means the rest.

In this test the test system is MDA-MB-468 breast. Kind of test: NCI-60 one-dose screen, 48 h (100 = growth as untreated, 0 = no growth, -100 = all killed). Conditions: 10 µM unless noted.
`Oc1c(I)cc(-c2nc3ccccc3s2)cc1CN(Cc1ccccn1)Cc1ccccn1`: the growth was -11.4% (active). On to `O=C(Nc1ccccc1)Nc1ccccc1CNc1nc(Nc2ccc(OCCN3CCCC3)cc2)ncc1Cl`, for which the growth was 17.7% (inactive). With `CCN(CC)c1ccc(/C=N/NC(=O)C[N+](C)(C)C)cc1` the figure was 112% (inactive); with `O=C(N/N=C/c1c(Cl)cccc1Cl)c1cccnc1Nc1cccc(C(F)(F)F)c1`, 26.6% (inactive); with `CCCCNc1ccc(Nc2ccccc2)cc1`, 11.4% (inactive). The result for `CC/C=C\C[C@H](O)C/C=C1/C(=O)C=C[C@@]1(C)C/C=C\CCCC(=O)OC` reads 105% (inactive); that for `CN(C)CCCn1c2c(c3ccc(-c4ccn[nH]4)cc3c1=O)C(=O)c1ccccc1-2`, 35% (inactive). Turning to `COc1cc(-c2cnc3nonc3n2)c(OC)c2c1OCO2`, the growth is 83.5% (inactive). On to `CC(=O)Nc1c(I)c(NC(C)=O)c(I)c(C(=O)O)c1I`, for which the growth was 115% (inactive). The result for `C#CCOc1ccc2ncnc(N3CCN(C(=O)CCl)CC3)c2c1` reads -9.23% [8.25 µM] (active); that for `Clc1ccc2c(NCCN3CCN(c4ccnc(N5CCCC5)n4)CC3)ccnc2c1`, -4.71% (active). Turning to `CC(=O)c1c(-c2ccc(OC(F)(F)F)cc2)nc2ccccn12`, the growth is 94.7% (inactive). On to `C=CN(C(=O)N1CCN(c2cc3c(cc2F)c(=O)c(C(=O)O)cn3C2CC2)CC1)c1nc(-c2ccccc2)cs1`, for which the growth is 100% (inactive). Turning to `O=C(Nc1ccc2ncsc2c1)c1csc(Nc2ccc3[nH]ncc3c2)n1`, the growth was 35.6% (inactive). Regarding `C#C[C@]1(O)CC[C@H]2[C@@H]3CC=C4c5sc(Nc6cc(Cl)ccc6OC)nc5CC[C@]4(C)[C@H]3CC[C@@]21C`, the growth was 4.64% (active).
